IL1B secr inh: blocks inflammasome-driven IL-1 beta release; THP-1 LPS/ATP IL-1B secretion, AlphaLISA, 16 h; hits give low values; activity change, % at 57.5 µM; 360,000 compounds, 4.7% hits; AID 743279; in the data active = activity change below about -50%; inconclusive = mostly about -30% to -49%; note: % is set by controls: 0 for no effect and ±100 for the full control effect
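Secreted IL-1B measured by AlphaLISA bead assay after 16 h compound exposure of THP-1 cells; compounds (final up to 57.5 uM) added 1 h before LPS (250 ng/mL) and ATP (1.25 mM) stimulation; lower signal means less secretion.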
TDP1 block: TDP1 (human) enzyme inhibition | Q9NUW8 | recombinant TDP1, AlphaScreen DNA substrate cleavage | Potency, µM (titrated, usually from 130 µM), for inactives: at the top dose activity change, negative = inhibition, most hits filed as inhibitors | 350,000 compounds, 0.28% hits; note: potency is the fitted concentration of half-maximal effect; % is set by controls: 0 for no effect and ±100 for the full control effect; nearly all actives have a fitted effect of over 40% in size
Target sequence (Q9NUW8 whole entry, looked up): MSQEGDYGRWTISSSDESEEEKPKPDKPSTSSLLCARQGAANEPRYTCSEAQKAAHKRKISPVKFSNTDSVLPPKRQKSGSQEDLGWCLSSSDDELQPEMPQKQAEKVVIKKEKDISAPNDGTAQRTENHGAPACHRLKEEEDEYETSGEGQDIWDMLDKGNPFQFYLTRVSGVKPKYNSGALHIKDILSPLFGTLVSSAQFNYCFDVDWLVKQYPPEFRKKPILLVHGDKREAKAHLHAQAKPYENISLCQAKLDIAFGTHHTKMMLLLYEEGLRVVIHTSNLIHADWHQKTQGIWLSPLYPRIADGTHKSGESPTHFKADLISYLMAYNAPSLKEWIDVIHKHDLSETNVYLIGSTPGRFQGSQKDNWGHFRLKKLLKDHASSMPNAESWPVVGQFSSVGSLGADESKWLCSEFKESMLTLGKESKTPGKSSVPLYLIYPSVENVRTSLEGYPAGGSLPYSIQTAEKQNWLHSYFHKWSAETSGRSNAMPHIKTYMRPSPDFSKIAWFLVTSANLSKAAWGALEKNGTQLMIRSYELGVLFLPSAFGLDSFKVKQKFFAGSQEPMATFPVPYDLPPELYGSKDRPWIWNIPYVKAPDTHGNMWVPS
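Here, a 5' biotin and 3' phosphotyrosine-FITC DNA oligonucleotide reports Tdp1 activity: intact substrate bridges AlphaScreen beads, while cleavage leaves a 3' phosphate and drops signal. All incubations at room temperature.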
HepG2 tox-1: kills HepG2 cells in TGF-b inhibitor counter-screen | Potency, µM (series often up to 46.1 µM), without a hit: top-dose activity change, negative = cytotoxicity, most hits filed as cytotoxic | HepG2 CAGA-GFP viability, ATP luminescence, 18 h | 410,000 compounds, 0.76% hits; note: potency is the fitted concentration of half-maximal effect
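HepG2 CAGA-GFP cells (1000/well, DMEM with 1% FBS) received compound, then TGF-beta at 500 pg/mL final, and were incubated 18 hours at 37 degrees C. Viability was read by CellTiter-Glo luminescence. Media-only wells were set as complete cell-killing and DMSO as no toxicity.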
TGFb inhibitor: TGF-b pathway inhibition. HepG2 CAGA-GFP TGF-b/SMAD3 reporter, GFP fluorescence, 18 h; TGF-beta stimulated, 500 pg/mL final. Potency, µM (top dose mostly 46.1 µM), without a hit: top-dose activity, negative = inhibition, hits mostly inhibitors. 410,000 compounds, 1.2% hits. AID 588855; note: potency is the fitted concentration of half-maximal effect; % is set by controls: 0 for no effect and ±100 for the full control effect; nearly all actives have a fitted effect of over 65% in size
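Inhibition was scored as loss of TGF-beta-induced (500 pg/mL final, 18 hours, 37 degrees C) GFP in HEPG2 cells carrying a CAGA-GFP reporter, in DMEM with 1% FBS. Well GFP was summed per cell; Activity was normalised to unstimulated and stimulated DMSO wells, then concentration-response fitting.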
TDP1 cell CPT: DT40-hTDP1 cell growth loss with CPT | chicken DT40 Tdp1-/-;hTDP1 cells + 20 nM CPT, ATP luminescence, 48 h | AID 686979 | Potency, µM (series often up to 46.2 µM), for inactives: at the top dose activity change, negative = growth inhibition, most hits filed as inhibitors | 420,000 compounds, 12% hits; note: potency is the fitted concentration of half-maximal effect; % is set by controls: 0 for no effect and ±100 for the full control effect; nearly all actives have a fitted effect of over 55% in size
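Chicken DT40 Tdp1-/- cells complemented with human TDP1, 400 cells/well, exposed to compounds plus 20 nM camptothecin for at least 48 h at 37 C; viability read as ATP content by CellTiter-Glo luminescence.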
TDP1 cell noCPT: qHTS for Inhibitors of human tyrosyl-DNA phosphodiesterase 1 (TDP1): qHTS in cells in absence of CPT; AID 686978, 2013; DT40 Tdp1-/- hTDP1 cells, no CPT, ATP luminescence, 48 h; Potency, µM (top dose mostly 46.2 µM), for inactives: at the top dose activity change, negative = growth inhibition, actives largely listed as inhibitors; 420,000 compounds, 15% hits; note: potency is the fitted concentration of half-maximal effect; % is set by controls: 0 for no effect and ±100 for the full control effect; nearly all actives have a fitted effect of over 55% in size
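Chicken DT40 Tdp1-/- cells complemented with human TDP1, screened without camptothecin (DMSO vehicle only), 400 cells/well. Compounds pin-transferred, cells incubated at 37 °C for at least 48 hr. Growth read as ATP-dependent luminescence (CellTiter-Glo, 30 min at RT).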
TGFb confirm: TGF-b pathway inhibition, cherry-pick retest. shares compounds with TGFb inhibitor. 1,600 compounds, 63% hits. HepG2 CAGA-GFP TGF-b reporter, GFP fluorescence, 18 h; cells stimulated with TGF-beta, 500 pg/mL. Potency, µM (series often up to 46.1 µM), inactives show top-dose activity, negative = inhibition, most hits filed as inhibitors. AID 720534; note: potency is the fitted concentration of half-maximal effect; % is set by controls: 0 for no effect and ±100 for the full control effect; nearly all actives have a fitted effect of over 65% in size
HepG2 tox-2: counter-screen for TGF-b inhibitors: cytotoxicity in HepG2 cells; Potency, µM (titrated, usually from 46.1 µM), inactives show at the highest dose activity, negative = cytotoxicity, most hits filed as inhibitors; shares compounds with TGFb inhibitor; HepG2 CAGA-GFP viability, ATP luminescence, 18 h; cells stimulated with TGF-beta, 500 pg/mL; AID 720535; 1,600 compounds, 27% hits; note: potency is the fitted concentration of half-maximal effect; % is set by controls: 0 for no effect and ±100 for the full control effect; nearly all actives have a fitted effect of over 70% in size
CCL64 TGFb inh: TGF-b inhibition, CCL64 orthogonal assay; CCL64 CAGA-GFP reporter, TGF-b stimulated, GFP fluorescence, 18 h; Potency, µM (titrated, usually from 46.1 µM), without a hit: at the top dose activity, negative = inhibition, most hits filed as inhibitors; shares compounds with TGFb inhibitor; 1,600 compounds, 41% hits; note: potency is the fitted concentration of half-maximal effect; nearly all actives have a fitted effect of over 65% in size
TGFb COP inh: blocks TGF-b signaling in HepG2 COP reporter; shares compounds with TGFb inhibitor; HepG2 COP-GFP TGF-b reporter, GFP fluorescence, 18 h; cells stimulated by added recombinant TGF-beta; Potency, µM (titrated, usually from 46.1 µM), for inactives: top-dose activity, negative = inhibition, usual class: inhibitors; 1,600 compounds, 3% hits; note: potency is the fitted concentration of half-maximal effect; nearly all actives have a fitted effect of over 70% in size
The depositor's hits bear a star. Only a sample is shown. Unless noted, calls come from the whole dose curve; as a rule, active = well fitted curve in the direction sought with a large enough effect; inconclusive = small, poorly fitted or top-dose-only effect, or another doubt; inactive = no such curve, though single readings can be large; an effect the other way counts as inactive or inconclusive.

Screening CCc1cc2c(=O)c(-c3ccc(F)cc3)c(C)oc2cc1OCC(=O)O returned IL1B secr inh 8, TDP1 block 4%, HepG2 tox-1 -4%, TGFb inhibitor 7%, TDP1 cell CPT 20% and TDP1 cell noCPT 2%.
Screening O=C(O)c1cc(N=Nc2ccc([N+](=O)[O-])cc2)ccc1O returned TDP1 block 23%.
`Cc1ccc(CCC(=O)Nc2ccc(Cl)cc2)o1` gave IL1B secr inh -5, HepG2 tox-1 1%, TGFb inhibitor 3%, TDP1 cell CPT -18% and TDP1 cell noCPT -4%.
For COc1cccc(Oc2nc(C)nc3c2oc2ccccc23)c1 the results were TDP1 block 4%, HepG2 tox-1 -26%, TGFb inhibitor -21%, TDP1 cell CPT -21% and TDP1 cell noCPT inconclusive.
CSc1ccc(CN2CCC(C)(Oc3ccc(CC#N)cc3)C2)cc1 (centres undefined) was read as IL1B secr inh -22, HepG2 tox-1 -17%, TGFb inhibitor 0%, TDP1 cell CPT inconclusive and TDP1 cell noCPT inconclusive.
`COc1ccc(C(=O)Nc2ccc(C)c(S(=O)(=O)N3CCOCC3)c2)cc1S(=O)(=O)N1CCCC1` gave IL1B secr inh 14, HepG2 tox-1 -7%, TGFb inhibitor 11µM*, TDP1 cell CPT 21µM*, TDP1 cell noCPT inconclusive, TGFb confirm inconclusive, HepG2 tox-2 2%, CCL64 TGFb inh inconclusive and TGFb COP inh 2%.
`O=C(CCCn1c(=O)[nH]c2ccccc2c1=O)N1CCN(c2ccccn2)CC1` gave IL1B secr inh -6, TDP1 block -3%, HepG2 tox-1 -2%, TGFb inhibitor 3%, TDP1 cell CPT -13% and TDP1 cell noCPT -16%.
Screening CC(=O)Nc1c(C)nn(-c2ccccc2)c1N1CCC(C(=O)NCc2ccc(Cl)cc2)CC1 returned TDP1 block 3%, HepG2 tox-1 0%, TGFb inhibitor -14%, TDP1 cell CPT -23% and TDP1 cell noCPT -8%.
For O=C(c1ccc(CSc2nc3ccncc3[nH]2)cc1)N1CCN(c2cccc(Cl)c2)CC1 the results were IL1B secr inh inconclusive, TDP1 block 3%, HepG2 tox-1 -45%, TGFb inhibitor 7.9µM*, TDP1 cell CPT 9.2µM*, TDP1 cell noCPT 7.3µM*, TGFb confirm 16µM*, HepG2 tox-2 inconclusive, CCL64 TGFb inh inconclusive and TGFb COP inh 12%.
Screening c1ccc2[nH]c(NCCCc3cnc[nH]3)nc2c1 returned TDP1 block 27%.
`Cc1cc(C)c2cc(C(=O)N3CCC(C(=O)c4ccc(F)cc4)CC3)[nH]c2c1` gave IL1B secr inh inconclusive, TDP1 block 5%, HepG2 tox-1 -6%, TGFb inhibitor 11µM*, TDP1 cell CPT inconclusive, TDP1 cell noCPT 21µM*, TGFb confirm 9.2µM*, HepG2 tox-2 -24%, CCL64 TGFb inh inconclusive and TGFb COP inh 14%.
`COC(=O)c1ccc(Nc2nc(C)nc3c2nnn3Cc2ccccc2)cc1` gave IL1B secr inh 22, TDP1 block 3%, HepG2 tox-1 1%, TGFb inhibitor 1%, TDP1 cell CPT -2% and TDP1 cell noCPT -6%.
COc1ccc(C)cc1NC(=O)Nc1ccc(Br)cn1 was read as IL1B secr inh 36, TDP1 block -1%, HepG2 tox-1 3%, TGFb inhibitor -15%, TDP1 cell CPT -2% and TDP1 cell noCPT 3%.
`CCOc1ccc(CCNC(=O)Cn2nc(-c3ccc(C)cc3)ccc2=O)cc1OCC` gave TDP1 block 3%, HepG2 tox-1 -13%, TGFb inhibitor inconclusive, TDP1 cell CPT inconclusive and TDP1 cell noCPT inconclusive.
Cc1cccc(C)c1N(CC(=O)Nc1cc(Cl)ccc1Oc1ccccc1)S(C)(=O)=O was read as IL1B secr inh -12, TDP1 block 6%, HepG2 tox-1 14%, TGFb inhibitor inconclusive, TDP1 cell CPT inconclusive, TDP1 cell noCPT inconclusive, TGFb confirm inconclusive, HepG2 tox-2 -17%, CCL64 TGFb inh -24% and TGFb COP inh 1%.
`O=C(O)c1cc2n(n1)C(C(F)(F)F)CC(c1ccco1)N2` (centres undefined) gave IL1B secr inh 17, TDP1 block -2%, HepG2 tox-1 -23%, TGFb inhibitor -9%, TDP1 cell CPT 6% and TDP1 cell noCPT 1%.

Assay outcomes deposited in PubChem BioAssay by National Center for Advancing Translational Sciences (NCATS).
